Assay results taken from PubChem BioAssay (NCATS).
Where “and” joins values, the source holds several entries; their conditions need not be identical. Equal entries are not always repeated. Inconclusive results are not listed. Values without a mark were called inactive. Calls of active or inactive are those of the source. Calls come from the whole dose curve; as a rule, active = well fitted inhibition curve with a large enough effect; inconclusive = small, poorly fitted or top-dose-only effect; inactive = no such curve, though single readings can be large or run the other way.

Assay: qHTS for Inhibitors of the Aldehyde Dehydrogenase Family (ALDH1A2, ALDH1A3, ALDH2, ALDH3A1) (AID 2061307); note: nearly all actives have a fitted effect of over 50% in size; for Potency: test system not described further here
Details: ALDH inhibition qHTS; series mostly up to 50.3 µM; activity change, negative = inhibition: at the top concentration
% is set by controls: 0 for no effect and ±100 for the full control effect; potency is the fitted concentration of half-maximal effect.

In order of falling “activity change, negative = inhibition” value:
1. COc1ccc(C(=O)c2c(C)n(CC(=O)O)c3cc(OC)ccc23)cc1  -0.648% [at 34.4 µM]
2. CC(=O)c1cccc(NC(=O)c2noc3c2CSc2ccccc2-3)c1  -16% [at 34.4 µM]
3. CSCc1cccc(C(=O)Nc2cccnc2)c1  -17.7% [at 34.4 µM]
4. O=C(NCc1ccccn1)c1ccc2nnc(-c3ccc(OC(F)(F)F)cc3)n2c1  -20.7% [at 34.4 µM]
5. COC(=O)c1ccc2c(c1)CCN2C(=O)c1cnn(-c2ccccc2)c1  -31.1% [at 34.4 µM]
6. CCn1nc(C)c(CNc2ccc(S(N)(=O)=O)cc2C#N)c1C  -34.8% [at 34.4 µM]
7. O=C(NCCN1CCN(c2cccc(Cl)c2)CC1)Nc1ccccc1C(F)(F)F  -60.6% [at 34.4 µM]
8. COc1cccc(NC(=O)c2cc3c(-c4ccc(Cl)cc4)nn(C)c3s2)c1  -63.2% [at 34.4 µM]

In the case of `COCCCn1c(SCC(=O)Nc2ccc(C(N)=O)cc2)nnc1-c1ccc(Cl)cc1`, the Potency is reported as 2.24 µM (active).
For `CCOc1ccc(NCC(=O)Nc2ccc(Cl)cc2C)cc1`, the Potency was 2.25 µM (active) and 7.94 µM (active).
In the case of `O=[N+]([O-])c1ccc(S(=O)(=O)Nc2nc(-c3ccccc3)cs2)cc1`, the Potency is reported as 3.57 µM (active).
In the case of `Clc1ccc(-c2noc3ncnc(N4CCCCC4)c23)cc1`, the Potency is reported as 11.3 µM (active).
In the case of `O=C(CSc1n[nH]c2nc3ccccc3n12)Nc1cc(C(F)(F)F)ccc1Cl`, the Potency is reported as 15.8 µM (active).

In order of rising “activity change, negative = inhibition” value:
1. CC(=O)Nc1ccc(OCc2cn(CC(=O)c3ccc(O)cc3)nn2)cc1  -16.1%
2. O=C(Nc1cccc(C(F)(F)F)c1)c1ccccc1NCc1ccccc1  -16%
3. COc1ccccc1C(=O)Nc1nc2nc(C)cc(=O)n2[nH]1  -10.3%
4. COc1cccc(CNc2ccc(S(=O)(=O)Nc3nc4ccccc4[nH]3)cc2)c1O  -9.18%
